Screens from PubChem.
Shown are actives, neighbours in structure and some others; about 6% of the full set was active somewhere.
DRD3 antagonist: blocks the human D3 dopamine receptor; 360,000 compounds, 2.5% hits; max response, negative = inhibition, %; D3R cells, DiscoveRx beta-arrestin luminescence, antagonist mode; stronger effect = lower value; P35462; in the data active = max response below about -50%; inconclusive = no clear call, values can overlap the other calls
Target sequence (P35462 whole entry, looked up): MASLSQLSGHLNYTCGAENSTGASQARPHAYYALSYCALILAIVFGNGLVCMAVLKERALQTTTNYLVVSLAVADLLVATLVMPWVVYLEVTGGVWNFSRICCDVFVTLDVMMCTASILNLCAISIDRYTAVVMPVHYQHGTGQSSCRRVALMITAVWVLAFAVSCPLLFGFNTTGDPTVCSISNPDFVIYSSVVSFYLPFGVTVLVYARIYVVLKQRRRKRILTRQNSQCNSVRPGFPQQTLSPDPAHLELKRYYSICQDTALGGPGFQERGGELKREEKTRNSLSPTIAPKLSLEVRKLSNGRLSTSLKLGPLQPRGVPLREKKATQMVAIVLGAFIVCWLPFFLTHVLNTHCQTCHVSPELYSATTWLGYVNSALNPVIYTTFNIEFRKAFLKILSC
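Cells expressing the human receptor were seeded at 1500 cells/well, incubated overnight at 37 degrees C in 5% CO2, then exposed to library compounds with dopamine controls for 90 minutes at 37 degrees C before luminescent detection.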
D3 ag: D3 dopamine receptor (human) agonism; D3R DiscoveRx beta-arrestin cells, luminescence, 90 min; max activation, %; 410,000 compounds, 0.58% hits; AID 652048; in the data active = max activation above about 30%
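Agonist-mode cell screen: cells plated at 1500/well and incubated overnight at 37 °C, then exposed to library compounds for 90 min at 37 °C. Detection reagent was added for 30–60 min at room temperature, and luminescence was read.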
D1 ag: human D1 receptor agonism | P21728 | HEK293 T-REx D1 cells, calcium flux, agonist mode | activation, % at 2 µM | 360,000 compounds, 1% hits | AID 504660; in the data active = activation above about 30%
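Agonism was scored from calcium flux recorded over 180 s (1 read/s) after pintool compound addition, following a 10-cycle baseline. Cells were inducible force-coupled HEK293 TREx D1, plated overnight at 30 C and loaded with no-wash calcium dye.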
Chronic BCR inh: inhibitors of chronic active B-cell receptor signaling; ABC-DLBCL IkBa-CBG/CBR reporter, luminescence ratio, 4 h; Potency, µM (titrated, usually from 46.1 µM), usual class: inhibitors; 340,000 compounds, 0.05% hits; active = well fitted inhibition curve with a large enough effect in the signal ratio, with a control signal flat, not every such curve was filed as active; inconclusive = small, poorly fitted or top-dose-only effect, or effect the other way, or a change in a side signal; the % refers to the signal ratio
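Doxycycline induced both beetle luciferases in TMD8 lymphoma cells; IKK-driven degradation limits the IkappaBalpha-fused green signal, while red luminescence normalises for cell number and nonspecific effects. Compounds tested up to 46 uM, 4 hrs.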
D1 antagonist: antagonists of human D1 dopamine receptor. 360,000 compounds, 3.2% hits. HEK293 TREx D1 cells, calcium flux, dopamine EC80; stronger effect = lower value. activity change, negative = inhibition, % at 10 µM. P21728; in the data active = activity change below about -30%
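Inducible Hek293 Trex D1 cells (tetracycline, overnight, 30 C). Calcium dye 30–90 min RT. Antagonist mode: EC80 dopamine added after 180 s compound read.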
D1 PAM: human D1 dopamine receptor positive modulation | P21728 | HEK293 TREx D1 cells, calcium flux, dopamine EC20 potentiation | potentiation, % at 10 µM | 360,000 compounds, 0.036% hits | AID 504651; in the data active = potentiation above about 30%
Numbers stand for hits; i = inactive; ? = inconclusive; nt = no result given; [ ] = remark or other dose.

SMILES | DRD3 antagonist | D3 ag | D1 ag | Chronic BCR inh | D1 antagonist | D1 PAM
CCC1Oc2ccccc2N(CC(=O)NC2CC2)C1=O (centres undefined) | i | i | i | i | i | i
CSc1nnc(N2C(=O)C(O)=C(C(=O)c3ccco3)C2c2ccc(F)cc2)s1 (centres undefined) | ? | i | 128.0 | i | i | i
COCCN1C=C2C(=O)C(C)(OC(=O)c3cccs3)C(=O)C=C2C=C1CCCC(=O)OC (centres undefined) | i | i | i | ? | -36 | i
Cc1ccc(NC(=O)c2sc3nc[nH]c(=O)c3c2C)cc1Cl | nt | i | i | nt | i | i
COc1ccc(Cl)cc1/C=C/c1ccc2cccc(O)c2n1 | -84.1 | i | i | ? | i | i
C=CCNC(=O)c1onc(CCl)c1C(=O)OC | i | 65 | i | i | i | i
CCOC(=O)Cn1c(S(=O)(=O)Cc2cccc(F)c2)nc(-c2ccccc2)c1-c1ccccc1 | i | i | i | i | -38 | i
CCc1cccc(C)c1NC(=O)c1cccnc1 | i | i | i | i | -32 | i
C=CCN(CC=C)C(=S)NC(=O)c1ccc(OC)cc1 | -69 | i | i | ? | i | i
COCc1nn2c(N)c(C#N)cnc2c1-c1ccccc1 | i | i | i | i | i | i
COc1cccc(OCc2cc(C(=O)N(C)C3CCOCC3)no2)c1 | i | i | i | i | -55.7 | i
O=C(NCCCN1CCN(c2ccccc2)CC1)c1ccc2nc(Cc3ccccc3)oc2c1 | nt | i | 32 | nt | -60 | i
CC(Sc1nc2ccccc2s1)C(=O)c1c(N)n(C)c(=O)n(C)c1=O (centres undefined) | i | i | i | i | -42 | i
CCCc1cc(-c2n[nH]c(C)c2-c2ccc(C(=O)OCC)o2)c(O)cc1O | i | 35 | 65 | ? | i | i
CC1CCN(CCCNC(=O)c2cc3c(=O)n(C)c4ccccc4c3n2C)CC1 | -83 | i | i | i | i | i
COc1ccc(/C=C(\C#N)c2nc(-c3cc4ccccc4oc3=O)cs2)cc1OC | nt | i | i | nt | i | i
CCc1nc2sc3c(c2c(=O)n1CCO)CCC3 | i | i | i | i | -44.3 | i
Cc1ccc(C(=O)Nc2cccc(C(=O)O)c2)cc1S(=O)(=O)N1CCCC1 | nt | i | i | nt | -39.6 | i
CCc1ccc(-n2c(=O)c3cccnc3n2CC(=O)Nc2cc(OC)ccc2OC)cc1 | nt | i | i | nt | i | i
CCc1ccc2[nH]c3nc(SCC(=O)NNC(=O)c4ccc(C(C)(C)C)cc4)nnc3c2c1 | i | 39 | i | ? | i | i
O=C(NCCN1CCc2ccccc2C1)C1CCN(S(=O)(=O)N2CCCCC2)CC1 | -66 | i | i | i | i | i
CN1CCN(C(=O)c2ccccc2-c2nc(-c3ccc(Cl)cc3)no2)CC1 | i | i | i | i | i | i
O=C(CN1CCN(Cc2ccc(F)cc2Cl)S1(=O)=O)Nc1ccc(F)cc1 | nt | i | 48 | nt | i | i
COc1ccccc1N1CCN(C(=O)c2cnn(C(C)(C)C)c2C2CCN(C(=O)OC(C)(C)C)CC2)CC1 | nt | i | i | nt | i | i
COc1ccc(S(=O)(=O)c2c(O)c(C)cc(NS(=O)(=O)c3ccc(Cl)cc3)c2C(C)C)cc1 | nt | i | i | nt | i | i
SMILES | DRD3 antagonist | D3 ag | D1 ag | Chronic BCR inh | D1 antagonist | D1 PAM
COc1ccc(-c2csc(/C(C#N)=C/Nc3ccc4c(c3)OCCO4)n2)cc1 | i | i | i | i | i | i
Cc1c(C(=O)Nc2nc(-c3ccc(F)cc3)ns2)oc2ccc(Br)cc12 | nt | i | i | nt | i | i
c1ccc(OCCn2c(COc3ccccc3)nc3ccccc32)cc1 | nt | i | i | nt | i | i
N#C/C(=C\c1ccc([N+](=O)[O-])o1)c1nc2ccccc2[nH]1 | i | 45 | 41 | i | i | i
O=C(N/N=C/c1cccc([N+](=O)[O-])c1)c1cc(-c2ccc3c4c(cccc24)CC3)n[nH]1 | i | i | i | i | i | i
Cc1cccc2sc(N3CCN(C(=O)CS(=O)(=O)c4ccc(F)cc4)CC3)nc12 | nt | i | i | i | nt | i
